High-throughput results from PubChem.
EPAC1 antagonist: EPAC1 (human) antagonism | EPAC1 GEF assay, Rap1b-BODIPY-GDP exchange fluorescence | O95398 | Potency, µM (series often up to 115 µM), for inactives: at the highest dose activity change, negative = inhibition, usual class: inhibitors | AID 720709 | actives 0.14% (n = 360,000);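 also: plate controls were vehicle for no effect and positive control for full effect; nearly all actives have a fitted effect of over 50% in size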
USP2a inh: USP2a (human) protease inhibition; USP2 core, Ub-CHOP2 coupled fluorogenic reporter, 485/531; Potency, µM (titrated, usually from 38.3 µM), inactives show at the highest dose activity change, negative = inhibition, usual class: inhibitors; actives 0.01% (n = 330,000); AID 463254;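 also: plate controls were DMSO wells for no effect and full inhibition by NEM control for full effect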
Target sequence (O75604 whole entry, looked up): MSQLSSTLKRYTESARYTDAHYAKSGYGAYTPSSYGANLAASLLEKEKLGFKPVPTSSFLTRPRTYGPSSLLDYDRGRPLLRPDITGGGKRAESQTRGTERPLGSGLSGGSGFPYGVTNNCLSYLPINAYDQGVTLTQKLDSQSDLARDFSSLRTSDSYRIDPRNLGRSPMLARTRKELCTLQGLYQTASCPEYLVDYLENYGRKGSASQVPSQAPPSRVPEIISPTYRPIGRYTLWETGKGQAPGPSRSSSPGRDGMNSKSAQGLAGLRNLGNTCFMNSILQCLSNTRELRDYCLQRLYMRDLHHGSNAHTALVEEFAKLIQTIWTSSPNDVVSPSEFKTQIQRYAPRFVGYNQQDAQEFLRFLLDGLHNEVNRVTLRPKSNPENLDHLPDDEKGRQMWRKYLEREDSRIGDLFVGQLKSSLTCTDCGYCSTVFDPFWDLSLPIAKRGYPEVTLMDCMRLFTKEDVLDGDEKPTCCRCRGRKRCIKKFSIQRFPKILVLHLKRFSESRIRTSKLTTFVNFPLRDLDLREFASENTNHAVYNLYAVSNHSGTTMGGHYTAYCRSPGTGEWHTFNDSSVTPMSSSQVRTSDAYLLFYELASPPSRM
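Deubiquitinase activity read as fluorescence (485/531 nm) after Ub-CHOP2 cleavage activates the enterokinase reporter on its substrate; USP2 core 10nM, Ub-CHOP2 and substrate 25nM each, 30min compound preincubation then 60min RT; data normalized to NEM, curves fitted.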
EPAC1 agonist: EPAC1 (human) agonism | EPAC1 agonist qHTS, biochemical assay; response scale: 100% = response to 6.5 mM cAMP | O95398 | Potency, µM (titrated, usually from 154 µM), without a hit: at the highest dose activation, usual class: activators | AID 720707 | actives 0.073% (n = 360,000); also: nearly all actives have a fitted effect of over 60% in size
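Compounds were pinned as a concentration titration into mixtures of EPAC1 (100 nM), BODIPY-GDP-loaded Rap1B (250 nM) and GDP (50 uM). After 5 min at room temperature, fluorescence was followed for 30 min; activity was scaled to 6.5 mM cAMP.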
EPAC2 antag: EPAC2 (human) antagonism; Q8WZA2; actives 0.18% (n = 360,000); EPAC2 GEF exchange of Rap1B-BODIPY-GDP, fluorescence; Potency, µM (titrated, usually from 114 µM), for the others: at the highest dose activity, negative = inhibition, usual class: inhibitors; also: % is scaled to controls: 0 for no effect and ±100 for the full control effect; nearly all actives have a fitted effect of over 45% in size
EPAC2 agonist: agonists of human EPAC2 (RAPGEF4); Q8WZA2; EPAC2 activation, biochemical qHTS; response scale: 100% = 6.5 mM cAMP response; Potency, µM (series often up to 154 µM), inactives show at the highest dose activation, hits mostly activators; actives 0.079% (n = 360,000); also: nearly all actives have a fitted effect of over 50% in size
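Setup: EPAC2 100 nM, labeled Rap1B complex 250 nM, free GDP 50 uM. Compound titrations pinned in, brief spin, 5 min room temperature incubation. Kinetic fluorescence read over 30 min, normalized to 6.5 mM cAMP.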
USP1-UAF1 inh: inhibitors of human USP1/UAF1 deubiquitinase; O94782; recombinant USP1/UAF1, Ub-Rhodamine cleavage fluorescence; Potency, µM (titrated, usually from 57.1 µM), for the others: at the highest dose activity change, negative = inhibition, usual class: inhibitors; actives 0.23% (n = 390,000); also: % is scaled to controls: 0 for no effect and ±100 for the full control effect; nearly all actives have a fitted effect of over 60% in size
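Step one: compound is pinned into 1nM USP1/UAF1 in HEPES pH 7.8 buffer with TCEP. Step two: 15 min room-temperature incubation. Step three: Ub-Rho (150nM final) starts cleavage, tracked by fluorescence over six one-minute reads.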
Numbers without * were called inactive; ? = inconclusive; · = no result shown. The list is not random: actives were taken first. Their share in the collection is about 0.44%. Calls follow the shape of the dose curve; as a rule, active = well fitted curve in the direction sought with a large enough effect; inconclusive = small, poorly fitted or top-dose-only effect, or another doubt; inactive = no such curve, though single readings can be large; an effect the other way counts as inactive or inconclusive. Potency is read from the fitted curve at half-maximal effect.

SMILES | EPAC1 antagonist | USP2a inh | EPAC1 agonist | EPAC2 antag | EPAC2 agonist | USP1-UAF1 inh
COc1cccc2c1C(=O)c1c(O)c3c(c(O)c1C2=O)CC(O)(C(C)=O)CC3OC1CC(N(C)C)C(O)C(C)O1 (stereo not given) | 27.6% | · | 89.1µM* | 20.6% | 8.8% | ?
CCc1nc2c(OCc3ccc(C(F)(F)F)cc3)cccn2c1N(C)C(=O)c1ccc(OC)cc1 | -19.9% | · | -3.6% | 17.8µM* | 1.0% | ·
CCN1CCc2c(sc(NC(=O)c3ccc(S(=O)(=O)N4CCCC(C)C4)cc3)c2C(=O)OC)C1 (stereo not given) | · | · | · | · | · | -21.3%
O=C(CSc1nnc(SCc2ccc(Cl)cc2)s1)N/N=C/c1ccc(C(=O)O)cc1 | 7.7% | 0.3% | 2.5% | 44.7µM* | -4.0% | -18.4%
O=C1C=C(Nc2cccc3cccnc23)c2ccccc2C1=O | ? | -0.9% | 1.3% | -25.0% | 5.6% | 17.8µM*
NC(=O)C1CCN(c2ccc3c(c2)S(=O)(=O)c2ccccc2C3=O)CC1 | 9.2% | · | 2.4% | 1.9% | -48.5% | ?
COc1ccc2c(Cl)c(C(=O)N/N=C3\CCCC(=O)C3)sc2c1 | ? | ? | -4.0% | 20.1% | 1.4% | 15.8µM*
COc1cccc2sc(N3CCN(C(=O)CS(=O)(=O)c4ccc(Cl)cc4)CC3)nc12 | · | · | · | · | · | -17.6%
CCC(Oc1ccccc1F)C(=O)N1CCC(c2nc3ccccc3s2)CC1 (stereo not given) | · | · | · | · | · | -10.6%
O=S(c1cc(Cl)cc(Cl)c1O)c1cc(Cl)cc(Cl)c1O | 39.8µM* | · | -5.4% | 37.7µM* | -6.9% | ·
Cc1nc(-n2nc(C)c(Cc3ccccc3Cl)c2C)sc1C(=O)N1CCC(C)CC1 | · | · | · | · | · | 10.1%
CCCOc1ccc(CNC(=O)c2cc3oc4ccccc4c3n2C)cc1 | · | · | · | · | · | -12.5%
CCOC(=O)C1Nc2ccc(C(=O)O)cc2C2C=CCC12 (stereo not given) | 6.0% | 0.9% | 20.3% | 1.0% | 8.8% | 17.8µM*
Cc1oc2ncn(C)c(=O)c2c1C(=O)NC(C)c1ccccc1 (stereo not given) | · | · | · | · | · | 4.0%
CCCCCc1c2c(cc(O)c1C(=O)O)OC(=O)c1c(cc(OC)cc1C(=O)CCCC)O2 | 50.1µM* | 1.1% | -10.6% | 50.1µM* | -6.4% | ?
Cc1ccc[n+](-c2nc([O-])sc2C=O)c1 | 35.9% | ? | ? | 45.0% | ? | 28.2µM*
O=C1CCc2cc(NS(=O)(=O)c3ccc([N+](=O)[O-])cc3)cc3c2N1CC3 | -7.8% | 1.0% | 79.4µM* | 9.6% | 5.3% | -7.3%
CCOc1ccc2oc(=O)cc(CN3CCN(c4cc(C)ccc4C)CC3)c2c1 | · | · | · | · | · | 7.0%
CCC(=O)NC(c1cccs1)c1cc(Cl)c2ccccc2c1O (stereo not given) | -24.1% | 3.5% | 3.7% | 79.4µM* | 22.0% | ·
COC(=O)c1c(SCC(=O)Nc2cc(C)cc(C)c2)[nH]c2ccccc2c1=O | · | · | · | · | · | -29.0%
CCCCc1c(C(=O)O)cc(OC)cc1C(=O)O | 10.4% | 2.1% | 6.2% | 7.6% | -1.5% | -2.1%
Brc1cc2c(cc1CSc1ncccn1)OCO2 | -26.2% | 1.8% | 4.3% | 35.5µM* | 20.0% | ?
COc1ccc(NC(=O)Cn2c(=O)n(-c3ccc(C)cc3)c(=O)c3c2c2cc(C)ccc2n3C)cc1 | · | · | · | · | · | -7.0%
O=C(O)COc1ccccc1/C=N/Nc1ccc(S(=O)(=O)Nc2ccc(Cl)cc2)cc1[N+](=O)[O-] | 22.4µM* | -1.0% | ? | 0.6% | -6.5% | -12.0%
CC(C)C[C@H]1COCCS(=O)(=O)N1Cc1cccc(C(F)(F)F)c1 | -22.9% | · | -32.1% | 14.1µM* | -9.2% | -37.2%
SMILES | EPAC1 antagonist | USP2a inh | EPAC1 agonist | EPAC2 antag | EPAC2 agonist | USP1-UAF1 inh
O=c1[nH]c(Nc2ccccc2Cl)cc2ccccc12 | 6.9% | · | -1.9% | 6.7% | 2.3% | 14.1µM*
Cc1nn2c(C)c(C(=O)NC(C)(C)C)cnc2c1-c1ccc(F)cc1 | · | · | · | · | · | -9.3%
COCOc1ccc(/C=C/C(=O)c2c(OCOC)cc(OCOC)c(CC=C(C)C)c2O)cc1OCOC | ? | · | -17.7% | -9.8% | -5.1% | -29.3%
CCCCN(C)CCNC(=O)C1CCN(c2nc3ccc(CC)cc3s2)CC1 | · | · | · | · | · | -25.3%
O=C(CN1CCC(O)CC1)N1c2ccccc2C=Cc2ccccc21 | -3.4% | 10µM* | 6.0% | 2.0% | 0.3% | -18.0%
Cc1cc(SCC(=O)c2ccc3c(c2)OCO3)nc2ccccc12 | -0.5% | 1.4% | 18.8% | -3.5% | 19.9% | ?
CC(C)(C)C(=O)/C=c1\s/c(=C\c2ccc(-c3ccc([N+](=O)[O-])cc3)o2)c(=O)n1CC(=O)NC(N)=O | 18.9% | ? | -8.2% | 28.5% | 7.5% | 7.94µM*
CCc1ccc2c(c1)NC(=O)C2(C)Cc1ccc(C(F)(F)F)o1 (stereo not given) | -20.9% | · | -24.0% | 20µM* | -10.2% | ·
COc1ccc(N2CC(C(=O)Nc3ccccc3-c3nc(-c4ccc(C)cc4)no3)CC2=O)cc1 (stereo not given) | · | · | · | · | · | -9.2%
COc1ccc(OC)c(NC(=O)CN2C(=O)CC(C)Sc3ccccc32)c1 (stereo not given) | · | · | · | · | · | -29.3%
O=C1C(=O)c2ccccc2C(O)=C1CCCCl | -12.6% | -0.4% | 0.1% | 3.1% | -3.8% | 20µM*
Cc1ccccc1Nc1cc2ccccc2c(=O)[nH]1 | ? | 1.1% | 11.0% | ? | 20.0% | 1µM*
O=C(COc1cccc(OC(F)F)c1)Nc1ccc(SC(F)F)cc1 | -3.0% | -0.4% | 12.8% | 25.1µM* | -19.7% | -10.5%
CCc1nc2c(OCc3ccc(C(F)(F)F)cc3)cccn2c1N(C)C(=O)c1ccc(C)cc1 | -20.6% | · | -31.1% | 15.8µM* | -6.1% | ·
COc1ccccc1/C=C(/C(=O)OCC(=O)Nc1ccc(N(C)C)cc1)c1ccccc1 | -24.7% | -6.1% | 3.2% | 50.1µM* | 15.6% | -0.5%
CCCCCOc1ccc(NC(=O)Cc2csc(C)n2)cc1 | · | · | · | · | · | 4.4%
CS(=O)(=O)c1ccc(C(=O)OCc2nnc(-c3ccccc3)o2)cc1[N+](=O)[O-] | 89.1µM* | 0.0% | 1.9% | -15.3% | 12.7% | -5.4%
CCCCn1nc(-c2ccccc2)c2nc3ccccc3nc21 | · | 1.0% | · | · | · | ·
O=C1C(Nc2ccccc2)=C/C(=N/S(=O)(=O)c2cccs2)c2ccccc21 | -2.8% | 1.9% | -3.2% | -31.9% | 10.8% | 2.51µM*
